From PubChem
Compounds with a hit are over-represented: about 9.2% of the library has one in this group of screens.
LMNA splice mod – changes lamin A minigene splicing in HeLa cells. HeLa LMNA splicing GFP/RFP minigene ratio, 48 h. Potency, µM (top dose mostly 46.1 µM), usual class: inhibitors. actives 0.01% (n = 200,000); active = well fitted inhibition curve with a large enough effect in the signal ratio, with a control signal flat, not every such curve was filed as active; inconclusive = small, poorly fitted or top-dose-only effect, or effect the other way, or a change in a side signal; the % refers to the signal ratio
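S3 HeLa stable clones carrying a lamin A-EGFP splicing minigene plus DsRed2 were seeded at 600 cells/well in Opti-MEM with 2% FBS, pin-dosed and incubated 48 h at 37°C. Acumen cytometry (488 nm) gave the GFP/RFP total-intensity ratio.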
KDM4E inh – inhibitors of human JMJD2E histone demethylase | B2RXH2 | JMJD2E catalytic domain, FDH-coupled NADH fluorescence (FDH is formaldehyde dehydrogenase) | Potency, µM (titrated, usually from 57.1 µM), hits mostly inhibitors | actives 1.6% (n = 230,000) | AID 2147; also: nearly all actives have a fitted effect of over 50% in size
Target sequence (B2RXH2 1-337 limits assumed): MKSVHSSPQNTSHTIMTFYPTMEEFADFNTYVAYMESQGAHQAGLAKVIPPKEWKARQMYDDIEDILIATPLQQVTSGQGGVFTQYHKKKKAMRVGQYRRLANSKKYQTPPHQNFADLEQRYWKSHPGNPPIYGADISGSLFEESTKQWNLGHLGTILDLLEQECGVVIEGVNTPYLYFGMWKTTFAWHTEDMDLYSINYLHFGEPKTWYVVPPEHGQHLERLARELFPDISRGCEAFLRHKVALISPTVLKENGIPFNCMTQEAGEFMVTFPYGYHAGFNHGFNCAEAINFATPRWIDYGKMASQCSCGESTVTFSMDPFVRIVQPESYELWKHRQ
HPGD block – inhibitors of human 15-hydroxyprostaglandin dehydrogenase (HPGD); P15428; purified HPGD, NADH fluorescence kinetic, PGE2 substrate; Potency, µM, usual class: inhibitors; actives 4.3% (n = 150,000)
Target sequence (P15428 whole entry, looked up): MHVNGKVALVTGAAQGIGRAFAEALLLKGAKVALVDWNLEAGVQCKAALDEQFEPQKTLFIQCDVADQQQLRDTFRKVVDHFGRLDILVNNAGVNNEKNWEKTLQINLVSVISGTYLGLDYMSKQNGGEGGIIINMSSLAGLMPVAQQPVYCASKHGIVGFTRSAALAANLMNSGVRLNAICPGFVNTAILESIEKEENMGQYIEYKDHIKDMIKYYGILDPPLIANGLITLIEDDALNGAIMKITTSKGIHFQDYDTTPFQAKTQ
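20 nM HPGD preincubated 15 min at room temperature with compound in 50 mM Tris-HCl pH 8, 0.01% Tween 20. Started with 1 mM NAD+ and 30 uM prostaglandin E2; NADH fluorescence (360/450 nm) read 5 times over 30-s intervals, last minus first.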
ALDH1A1 inh – inhibitors of human aldehyde dehydrogenase 1A1 | Purified ALDH1A1, NADH fluorescence, propionaldehyde substrate | actives 7.3% (n = 220,000) | Potency, µM (titrated, usually from 75.3 µM), hits mostly inhibitors | P00352 | AID 1030
HTT ATP protect – Huntington cell model cytoprotection by ATP luminescence; PC12 HTT-Q103 induced, cytoprotection, ATP luminescence, 40 h; Potency, µM (titrated, usually from 56.4 µM), actives largely listed as activators; actives 0.14% (n = 230,000); active = well fitted curve in the direction sought with a large enough effect; inconclusive = small, poorly fitted or top-dose-only effect, or another doubt; inactive = no such curve, though single readings can be large; an effect the other way counts as inactive or inconclusive; also: nearly all actives have a fitted effect of over 45% in size
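Huntington model: PC12 line, ecdysone-inducible HTTQ103 exon1–GFP, tebufenozide 100 nM. Test articles in a dose series. Endpoint luminescence from cellular ATP.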
HttQ103 aggreg – reduces HttQ103-GFP aggregates in PC12 cells; PC12 HttQ103-GFP aggregates, Acumen cytometry, 40 h; Potency, µM (doses to about 46.1 µM), hits mostly inhibitors; actives 1.1% (n = 220,000); active = well fitted curve in the direction sought with a large enough effect; inconclusive = small, poorly fitted or top-dose-only effect, or another doubt; inactive = no such curve, though single readings can be large; an effect the other way counts as inactive or inconclusive; also: nearly all actives have a fitted effect of over 60% in size
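Multiplexed with ATP-based cell death, this channel scores GFP aggregates in PC12 cells expressing inducible HTTex1-Q103-GFP. Induction used 100 nM tebufenozide; compounds were tested in concentration series.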
Hits are given with their value; 0 = inactive; ? = inconclusive; - = no result shown; [ ] = another dose, or the depositor's remark. Unless noted, calls follow the shape of the dose curve; as a rule, active = well fitted inhibition curve with a large enough effect (not every such curve was filed as active); inconclusive = small, poorly fitted or top-dose-only effect, or another doubt; inactive = no such curve, though single readings can be large or run the other way.

SMILES	LMNA splice mod	KDM4E inh	HPGD block	ALDH1A1 inh	HTT ATP protect	HttQ103 aggreg
CCN(CC)C(=O)CN(c1ccc(C)cc1)S(=O)(=O)c1ccc(SC)cc1	0	0	0	14µM	0	0
Cc1nc(SCC(=O)O)c2oc3ccccc3c2n1	0	0	18µM	0	0	0
CSCC[C@@H]1NC(=O)C/C=C\[C@@H](C)COC(=O)[C@@H](C)COC1=O	-	-	-	0[13.5 µM]	0[10 µM]	-
CCCCC(=O)Nc1cc(-c2cn3cccnc3n2)ccc1C	0	-	-	-	-	-
COc1cccc(-n2c(CN3CCN(Cc4ccccc4)CC3)nc3ccc([N+](=O)[O-])cc3c2=O)c1	0	0	0	24µM	0[10 µM]	0
Fc1ccc(Nc2ccnc(-c3ccc4c(c3)OCO4)n2)cc1	?	-	-	0	0	-
COc1ccc(-c2nc3cnc(N4CCNCC4)nc3n(C3CC3)c2=O)cc1	-	-	?	?	0	-
O=C(CSC1=NCCS1)Nc1ccc(S(=O)(=O)NC2CCCCC2)cc1	0	0	15.8µM	?	0	0
Cc1cc(NC(=O)CSc2ccc(F)cc2)no1	-	0	-	0	0	0
C/C(=N\Nc1ncc(Cl)cc1Cl)c1ccc(N2CCOCC2)cc1	0	0	-	0	0	0
O=C(N/N=C/c1ccc(N2CCOCC2)s1)c1ccccc1Br	?	0	-	14µM	0	0
COc1cc(NC(=O)COC(=O)c2cnccn2)c(C)cc1[N+](=O)[O-]	-	0	-	?	0[10 µM]	0[9.22 µM]
COc1ccccc1-n1c(SCC(=O)N2CCc3ccccc32)nc2c(c1=O)SCC2	?	0	0	11µM	0[10 µM]	0
COc1ccc(C(C)=O)cc1CSc1nc2cc(Cl)ccc2o1	?	0	0	25µM	0	0
Cc1[nH]c(C)c(CN(C)C)c1CN(C)C	-	-	0	0[13.5 µM]	0[10 µM]	-
Cc1ccc(Nc2nc(CSc3nnnn3-c3ccccc3)cs2)cc1	?	0	0	8.91µM	0	?
COc1ccc(C(=O)C2CCN(C(=S)Nc3ccc(F)cc3)CC2)cc1	-	0	-	0	2.5µM	0
O=C(NNC(=O)c1cc2cc(Br)ccc2oc1=O)c1ccc(O)cc1O	-	?	-	0	?	35.5µM
O=C(/C=C/c1ccc(S(=O)(=O)NCc2ccco2)cc1)NCc1ccccc1Cl	0	0	-	28.2µM	0[10 µM]	0[9.22 µM]
Brc1cc2c(cc1COc1ccc(-c3nn[nH]n3)cc1)OCO2	0	0	25µM	?	0[0.074 µM]	0
CCOc1ccc(S(=O)(=O)N2CCN(Cc3nc4ccc(C)cc4o3)CC2)cc1	0	-	-	-	-	-
CNC(=S)N/N=C(\C)c1ccc2c(c1)OCCO2	0	0	0	2.8µM	0[10 µM]	0
Brc1ccc(OCc2ccccc2)c(CNCc2ccncc2)c1	0[0.0737 µM]	0	0	2µM	0	?
COCCNc1ccnc(-c2ccccc2CN(C)C)n1	0	0	0	0	0	-
CCCC(C(=O)NC1CCCC1)N(Cc1ccc2c(c1)OCO2)C(=O)c1snc(C(N)=O)c1N (stereo unspecified)	0	?	0	12.6µM	0	0
SMILES	LMNA splice mod	KDM4E inh	HPGD block	ALDH1A1 inh	HTT ATP protect	HttQ103 aggreg
O=C(c1cnn2c(C(F)(F)F)cc(-c3ccco3)nc12)N1CCCCCC1	0	0	?	?	0	0
COc1ccc(CNCC(=O)Nc2cc(C)nn2-c2nc(C)cc(C)n2)cc1OC	-	0	-	-	0[10 µM]	0[9.22 µM]
O=C1CS/C(=C\[N+](=O)[O-])N1c1ccccc1	0	0	0	5.01µM	0	0
CCC(C)NC(=O)c1ccc(COc2ccccc2Cl)cc1 (stereo unspecified)	0	0	20µM	0	0	0
O=C(Cn1cc2c(n1)CCCC2)Nc1ccccc1Br	0	0	?	0	0	0
O=C(Nc1cc(Cl)ccc1N1CCOCC1)c1cccnc1Cl	-	0	-	-	0[10 µM]	0[9.22 µM]
CC1(C)CC(=O)C(CC2=C(O)CC(C)(C)CC2=O)C(=O)C1	0	0	0	11.2µM	0	0
Nc1nc(SC/C=C\c2ccccc2)c2[nH]cnc2n1	-	-	0	0[13.5 µM]	0[10 µM]	-
COc1ccc(C/C(C)=N/NC(=S)Nc2ccc(C)c(C)c2)cc1	0	0	-	24µM	0[10 µM]	?
O=C(C1=C[C@@H]2[C@H]3C(=O)N(c4ccccc4)C(=O)[C@H]3[C@@H](C(=O)c3ccc(Cl)cc3)N2C=C1)c1ccccc1	0	0	0	20µM	0[10 µM]	0
CCCCCc1ccc(S(=O)(=O)NCCc2ccncc2)cc1	?	0	0	0	0	11µM
Nc1nccc(/C=C/c2c(F)cccc2Cl)n1	0[9.22 µM]	?	-	?	0[1.9 µM]	0[9.22 µM]
CCN(CC)S(=O)(=O)c1cc(NC(=O)Cn2cnc3ccccc3c2=O)ccc1C	0	0	0	?	0	0
CCOc1ccccc1CNC(=O)CN1C(=O)c2cccnc2Oc2ccc(Cl)cc21	0	-	-	-	-	-
O=C(NC(=S)Nc1ccc(N2CCCCC2)cc1)c1ccco1	0	0	17.8µM	?	?	0
COc1ccc(C2/C(=C(/O)c3ccc(C)cc3)C(=O)C(=O)N2C)cc1 (stereo unspecified)	0	0	0	0	0[10 µM]	0
O=C1C(CCCNC(=S)NCc2ccccc2)NC(=S)N1Cc1ccccc1 (stereo unspecified)	0	0	?	32µM	0[10 µM]	0
COc1ccc(NC2=C(Cl)C(=O)N(c3ccccc3)C2=O)c(OC)c1	0	0	-	?	0	0
O=C(CCSCc1cccc(Cl)c1)NC1CCCC1	0	0	14µM	0	0[10 µM]	0
CCOc1cc(/C=N/O)cc(Br)c1OCC(=O)NCc1ccccc1	?	0	18µM	?	0[0.074 µM]	0
CC(=O)OC[C@H]1O[C@@](COC(C)=O)(O[C@H]2O[C@H](COC(C)=O)[C@@H](OC(C)=O)[C@H](OC(C)=O)[C@H]2OC(C)=O)[C@@H](OC(C)=O)[C@@H]1OC(C)=O	-	-	-	-	0	0
O=C(O)CN1C(=O)/C(=C/c2ccsc2)SC1=S	0	0	-	0	0	0
Cc1ccccc1-c1nnc(SCc2ccccc2F)o1	?	0	16µM	0	0	0
Cc1nc(N2CCN(C)CC2)[nH]c(=O)c1Cc1cccc2ccccc12	0	0	0	?	0[0.074 µM]	0[9.22 µM]
CC1CCCCN1C(=O)c1cnn2c(C(F)(F)F)cc(-c3ccco3)nc12 (stereo unspecified)	0	?	7.08µM	0	0	0
CCOc1ccc(CC(=O)C2C(=O)CCCC2=O)cc1OCC	0	0	0	?	0	0
O=C(Nc1ccc2nc3n(c(=O)c2c1)CCCC3)c1cc([N+](=O)[O-])ccc1F	?	0	0	?	0[10 µM]	14µM
